From PubChem BioAssay (NCI)
About 83,000 compounds went through this panel and 20% of them were active in at least one assay; those are over-represented in the sample as a whole.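 Method: cells in 96-well plates; compound added at one concentration; 48 h incubation; percent growth measured; values under 10 scored active.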 Values without a mark were called inactive. Calls of active or inactive are those of the source.

system: CCRF-CEM leukemia; experiment: NCI-60 one-dose screen, 48 h (100 = growth as untreated, 0 = no growth, -100 = all killed); settings: 10 µM unless noted

Compared with `NC1=C(Cl)C(=O)c2ccc(S(N)(=O)=O)cc2C1=O`, `Cc1[nH]c(-c2cc(N)ccc2Cl)c2c1C(=O)CCCC2` is higher in growth: 20.1% for the first, 52.3% for the second.

Going from `O=C1c2cc3c(cc2-c2c1c1ccc(Cl)cc1c(=O)n2CCCN1CCOCC1)OCO3` to `Cn1c(NCCc2ccc(O)c(O)c2)nc2c1c(=O)n(Cc1ccc(Cl)c(Cl)c1)c(=O)n2C`, the growth falls from 20.7% to 17.8%.

First: O=C1C=CC(=O)N1c1ccc2c(c1)Cc1cc(F)ccc1-2
Second: Cn1cc(C(=O)c2nc(-c3c[nH]c4ccc(Br)cc34)no2)c2cc(F)ccc21
The growth of the first is lower: 65.2% for the first, 100% for the second.

Compared with `FC(F)(F)c1nc2c(NCc3ccc(-c4ccccc4)cc3)cccc2[nH]1`, `O=C(N(c1ccccc1)c1ccccc1)n1ccc2nc(Cl)nc(Cl)c21` is lower in growth: 44.8% for the first, 16% for the second.

Compared with `Brc1ccc(-c2csc(Nc3ccccn3)n2)cc1`, `Cn1cc(-c2nonc2-c2c[nH]c3ccccc23)c2cccnc21` is lower in growth: 74.8% for the first, 20.2% for the second.

Compared with `O=C(Cc1ccccc1Nc1c(Cl)cccc1Cl)NN1C(=O)/C(=C/c2ccc(Br)cc2)SC1=S`, `COc1ccc(C2CC(c3ccc(Cl)cc3)=NN2/C=C2\SC(=S)N(NC(=O)Cc3ccccc3Nc3c(Cl)cccc3Cl)C2=O)cc1` (stereo not given) is lower in growth: 107% for the first, 38.3% for the second.

Compared with `COc1cccc(C2=NN3C(C2)c2cc(Br)cc(OC)c2OC32CCN(Cc3ccccc3)CC2)c1` (stereo not given), `O=C1/C(=C(/c2ccccc2)N2CCOCC2)Cc2ccccc21` is lower in growth: 109% for the first, 22.6% for the second.

Going from `CC(C)(C)c1cc(C(C)(C)C)cc(S(=O)(=O)Nc2cc3ccccc3cc2C(=O)NCCN)c1` to `Cn1ncc2c(=O)nc3c(-c4ccccc4)n[nH]n3c21`, the growth rises from 57.7% to 127%.

Compared with `Cc1[nH]c(-c2ccc3cc[nH]c3c2)c2c1C(=O)CCCC2`, `Cc1nn(-c2ccc(F)cc2)c2ncnc(Oc3ccc(NC(=O)Nc4ccc(Cl)c(C(F)(F)F)c4)cc3)c12` is higher in growth: 64.7% for the first, 102% for the second.

`OC(c1cc2cc(Cl)c(Cl)cc2c2cc(C(F)(F)F)ccc12)C1CCCCN1` (stereo not given) was tested, and the growth was -45% (active).
`CCOC(=O)c1csc(NC(=O)COc2cccc(/C=C3\CSc4ccccc4C3=O)c2)n1` was tested, and the growth was -61.3% (active).
With `COc1cc(/C=C/c2cc(/C=C/c3ccc(O)c(OC)c3)n(-c3c(C)cccc3C)c(=O)n2)ccc1O` the growth was 7.03% (active).
`NC(=O)c1cc(Cl)ccc1NC(=O)/C=C/c1ccccc1` was tested, and the growth was 3.8% (active).

system: MOLT-4 leukemia; experiment: as above; settings: 10 µM unless noted

Compared with `CC(C)(C)N1CCC1CN` (stereo not given), `CC(C)(C)c1cc(C(C)(C)C)cc(S(=O)(=O)Nc2cc3ccccc3cc2C(=O)NCCN)c1` is lower in growth: 128% for the first, 77% for the second.

Compared with `CC[C@]1(O)C[C@@H]2CN(CCc3c([nH]c4ccccc34)[C@@](C(=O)OC)(c3cc4c(cc3OC)N(C)[C@H]3[C@@](O)(C(N)=O)[C@H](O)[C@]5(CC)[C@@H]6C[C@@H]6CN6CC[C@]43[C@@H]65)C2)C1`, `COc1cccc(C2=NN3C(C2)c2cc(Br)cc(OC)c2OC32CCN(Cc3ccccc3)CC2)c1` (stereo not given) is higher in growth: 17.1% for the first, 106% for the second.

Going from `Cc1nn(-c2ccc(F)cc2)c2ncnc(Nc3ccc(NC(=O)Nc4ccc(Cl)c(C(F)(F)F)c4)cc3)c12` to `Cc1nn(-c2ccc(F)cc2)c2ncnc(Oc3ccc(NC(=O)Nc4ccc(Cl)c(C(F)(F)F)c4)cc3)c12`, the growth rises from 26.4% to 104%.

`CC(=O)O[C@H]1[C@@H]2OC(=O)C(CSc3ccccc3)[C@@H]2C[C@H]2O[C@]2(C)CC/C=C(\C)CCC[C@@H]1C` (stereo not given in full) and `O=C1/C(=C(/c2ccccc2)N2CCOCC2)Cc2ccccc21` are the same in growth: 22.7% for the first, 22.7% for the second.

Compared with `CCC(=O)c1ccc(Cl)s1`, `Cc1ccc(OC(=O)c2ccc(Cl)cc2)cc1` is higher in growth: 94% for the first, 113% for the second.

Compared with `O=C1CC[C@H](c2ccc(O)c3c2C(=O)[C@@H]2O[C@@H]2C3=O)c2cccc(O)c21`, `Cn1c(NCCc2ccc(O)c(O)c2)nc2c1c(=O)n(Cc1ccc(Cl)c(Cl)c1)c(=O)n2C` is lower in growth: 45.1% for the first, 11.8% for the second.

Compared with `COc1ccc(S(=O)(=O)N2CC3(COC3)C2)cc1NC(=O)c1[nH]c(C)c2c1CCCCC2=O`, `Cc1[nH]c(-c2ccc3cc[nH]c3c2)c2c1C(=O)CCCC2` is lower in growth: 76.4% for the first, 68.6% for the second.

Compared with `O=C1/C(=C/c2ccc3c(c2)OCO3)SC(=S)N1CCc1ccc(O)cc1`, `O=C(Cc1ccccc1Nc1c(Cl)cccc1Cl)NN1C(=O)/C(=C/c2ccc(Br)cc2)SC1=S` is higher in growth: 87.3% for the first, 107% for the second.

Compared with `Oc1ccccc1-c1nnc(CNc2ccc(Cl)cc2)o1`, `NC(=O)c1cc(Cl)ccc1NC(=O)/C=C/c1ccccc1` is higher in growth: 15.5% for the first, 28.4% for the second.

Going from `O=C(CCCCC(=O)N/N=C\c1ccccc1O)N/N=C\c1ccccc1O` to `Cc1ccc(NC(=O)/C=C/c2ccccc2)c(C(N)=O)c1`, the growth rises from 14.6% to 30.7%.

First: NC1=C(Cl)C(=O)c2ccc(S(N)(=O)=O)cc2C1=O
Second: Cc1[nH]c(-c2cc(N)ccc2Cl)c2c1C(=O)CCCC2
The growth of the first is lower: 11.8% for the first, 52.7% for the second.

Compared with `O=C1C=CC(=O)N1c1ccc2c(c1)Cc1cc(F)ccc1-2`, `Cn1cc(C(=O)c2nc(-c3c[nH]c4ccc(Br)cc34)no2)c2cc(F)ccc21` is higher in growth: 43.7% for the first, 94.8% for the second.

Going from `Brc1ccc(-c2csc(Nc3ccccn3)n2)cc1` to `Cn1cc(-c2nonc2-c2c[nH]c3ccccc23)c2cccnc21`, the growth falls from 82.6% to 16.5%.

First: COc1ccc(C2CC(c3ccc(Cl)cc3)=NN2/C=C2\SC(=S)N(NC(=O)Cc3ccccc3Nc3c(Cl)cccc3Cl)C2=O)cc1 (stereo not given)
Second: O=C(N(c1ccccc1)c1ccccc1)n1ccc2nc(Cl)nc(Cl)c21
The growth of the first is lower: 13.5% for the first, 37.1% for the second.

`Cn1ncc2c(=O)nc3c(-c4ccccc4)n[nH]n3c21` gave a growth of 99.6%.

In the case of `C=C1C(=O)O[C@H]2[C@H]1CC/C(COC(=O)c1cc3cc(OC)ccc3[nH]1)=C\CC[C@@]1(C)O[C@@H]21`, the growth is reported as -14.6% (active).
For `O=C(N/N=C/c1ccccc1O)c1ccccc1Nc1ccnc(C(F)(F)F)c1`, the growth was 5.72% (active).
`CN1CCN(CCCOc2cccc3nc(Nc4ccc(Cl)c(F)c4)ccc23)CC1` was tested, and the growth was -22% (active).
With `O=C1c2cc3c(cc2-c2c1c1ccc(Cl)cc1c(=O)n2CCCN1CCOCC1)OCO3` the growth was 8.7% (active).
For `FC(F)(F)c1nc2c(NCc3ccc(-c4ccccc4)cc3)cccc2[nH]1`, the growth was 9% (active).
With `OC(c1cc2cc(Cl)c(Cl)cc2c2cc(C(F)(F)F)ccc12)C1CCCCN1` (stereo not given) the growth was -60.3% (active).
In the case of `CCOC(=O)c1csc(NC(=O)COc2cccc(/C=C3\CSc4ccccc4C3=O)c2)n1`, the growth is reported as -50.9% (active).
With `COc1cc(/C=C/c2cc(/C=C/c3ccc(O)c(OC)c3)n(-c3c(C)cccc3C)c(=O)n2)ccc1O` the growth was 6.55% (active).

With `C#CCOc1ccc2ncnc(N3CCC(NC(=O)CCl)CC3)c2c1` the growth was 40.9% [8.25 µM].
